# PubChem BioAssay (NCATS)
# Unmarked numbers belong to inactive results. Records with an inconclusive call do not appear. Entries that show only a call come without a potency. The source made the active and inactive calls. Calls follow the shape of the dose curve; as a rule, active = well fitted inhibition curve with a large enough effect; inconclusive = small, poorly fitted or top-dose-only effect; inactive = no such curve, though single readings can be large or run the other way. *1 amine or outer side, *2 acyl side, *3 side chain or, on linkers, in order; H or OH if unused. Where a SMILES comes first, the peptide text is derived from it. Bridges are numbered along the chain shown (N, C = ends). [ ]: non-standard residue; d: D form. The star is where a group is joined. ξ: configuration not given here. X10 = NC1=NCCC(C(N[*:1])C(=O)[*:2])N1; ΔAla(3-NHCONH2) = NC(=O)NC=C(N)C(=O)O; ξβ3hOrn = NCCCC(N)CC(=O)*; Dap = NC[CH](N)C(=O)O
# Experiment: qHTS assay for measurement of the activity of small molecule inhibitors on Zika virus induced Caspase-3 activity in human astrocytoma cells (AID 1224859)
# Conditions: SNB-19 ZIKV-induced caspase-3/7, luminescence, 6 h; series mostly up to 45.7 µM
# Method in brief: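 SNB-19 astrocytoma cells, 250/well, pretreated 1 h with compounds, then Zika virus at 2 FFU/cell for 6 h at 37 C; Caspase-Glo 3/7 luminescence after 30 min; percent inhibition normalised to uninfected and infected controls.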
row,Structure (SMILES),outcome
1,Cc1oc(-c2ccccc2)nc1CCC(=O)c1ccc(CC2SC(=O)NC2=O)cc1 (configuration not stated),inactive
2,Cc1c(F)cc2c(=O)c(C(=O)O)cn3c2c1CCC3C (configuration not stated),inactive
3,COC(=O)c1ccc(NC(C)=O)cc1OC,inactive
4,CC(=O)O[C@H]1CC[C@@]2(C)C(=CC[C@@H]3[C@@H]2CC[C@]2(C)C(C(C)=O)=CC[C@@H]32)C1,inactive
5,CCOC(=O)c1ccc(O)c(O)c1,inactive
6,OC1(c2ccc(Cl)cc2)CCNCC1,inactive
7,O=C(CCCl)NCCc1ccccc1,inactive
8,O=C1c2ccccc2CCc2ccccc21,inactive
9,Cc1nc(C2CCCCC2)c(-c2ccc(S(N)(=O)=O)c(F)c2)o1,inactive
10,CCOC(=O)CN1CCCC1=O,inactive

# Experiment: NS1 protein of Zika virus - qHTS assay to identify small molecule inhibitors in human HEK 293 cells (AID 1347053); also: nearly all actives have a fitted effect of over 55% in size
# Conditions: HEK293 ZIKV MR766 infection, NS1 TR-FRET, 24 h; series mostly up to 46.1 µM
# Method in brief: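 In this cell-based screen, HEK 293 cultures received compound for one hour before Zika MR766 at MOI = 0.5. NS1 was quantified 24 hours later by TR-FRET, normalized to virus-free wells and infected wells.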
Structure (SMILES),Potency,"activity change, negative = inhibition"
C/C=C(/C(=C/C)c1ccc(OC(C)=O)cc1)c1ccc(OC(C)=O)cc1,inactive,–
CN1CC(=O)N2[C@H](c3ccc4c(c3)OCO4)c3[nH]c4ccccc4c3C[C@@H]2C1=O,inactive,–
O=c1[nH]c2ccccc2c(=O)n1CCCl,inactive,–
NCCCC(N)CC(=O)NCC1NC(=O)C(CO)NC(=O)C(N)CNC(=O)C(C2CCN=C(N)N2)NC(=O)C(=CNC(N)=O)NC1=O (stereo not drawn) (H-[Dap]S[Dap](ξβ3hOrn)[ΔAla(3-NHCONH2)][X10]; lactam 1-C; configuration not given here),–,1.27% [at 0.593 µM]
O=C(O)C1CCC1,inactive,–
C/C(=N\O)[C@@H](C)NCC(C)(C)CN[C@H](C)/C(C)=N/O,inactive,–
O=C(C1CCCCC1)N1CC(=O)N2CCCc3ccccc3C2C1 (configuration not stated),inactive,–
CNC(=O)c1cnn(-c2nc(N)c3ncn([C@@H]4O[C@H](CO)[C@@H](O)[C@H]4O)c3n2)c1,inactive,–
O=C(CCCl)NCc1ccccc1,inactive,–
CCCCCOc1ccccc1/C(=C\SC)n1ccnc1,inactive,–
O=[N+]([O-])c1cncn1CCN1CCOCC1,inactive,–
O=C(OCCN1CCOCC1)c1cccnc1Nc1cccc(C(F)(F)F)c1,inactive,–
CCCc1ncc(C(=O)O)s1,inactive,–
Nc1cc(C(F)(F)F)ccc1S,inactive,–
CCS(=O)(=O)c1ccc(OC)c(C(=O)OC)c1,inactive,–
O=C(CS(=O)Cc1ccco1)NC/C=C\COc1cc(CN2CCCCC2)ccn1 (configuration not stated),inactive,–
CC(C)Cc1ccc(C(C)C(=O)OCc2ccccn2)cc1 (configuration not stated),inactive,–
COc1ccc(OC(=O)N(CC(=O)O)Cc2ccc(OCCc3nc(-c4ccccc4)oc3C)cc2)cc1,inactive,–
Cc1ccc(-c2ccccc2C#N)cc1,inactive,–

Structure (SMILES),Potency,"activity change, negative = inhibition"
[O-][n+]1cccc(/C(Cl)=N/OC[C@@H](O)CN2CCCCC2)c1,inactive,–
Cc1ccc2c(Cl)cc(Cl)c(O)c2n1,inactive,–
CC(C)OP(=O)(CP(=O)(OC(C)C)OC(C)C)OC(C)C,inactive,–
COCCc1ccc(OCC2CO2)cc1 (configuration not stated),inactive,–
O=C1Nc2ccccc2C1(c1ccc(O)cc1)c1ccc(O)cc1,inactive,–
COc1cc(S(N)(=O)=O)cc(C(=O)O)c1OC,inactive,–
Cc1sccc1Br,inactive,–
COc1c(N2C[C@@H]3CCCN[C@@H]3C2)c(F)cc2c(=O)c(C(=O)O)cn(C3CC3)c12,inactive,–
Cc1oc(-c2ccccc2)nc1CCC(=O)c1ccc(CC2SC(=O)NC2=O)cc1 (configuration not stated),inactive,–
Cc1c(F)cc2c(=O)c(C(=O)O)cn3c2c1CCC3C (configuration not stated),inactive,–
COC(=O)c1ccc(NC(C)=O)cc1OC,inactive,–
CC(=O)O[C@H]1CC[C@@]2(C)C(=CC[C@@H]3[C@@H]2CC[C@]2(C)C(C(C)=O)=CC[C@@H]32)C1,inactive,–
CCOC(=O)c1ccc(O)c(O)c1,inactive,–
OC1(c2ccc(Cl)cc2)CCNCC1,inactive,–
O=C(CCCl)NCCc1ccccc1,inactive,–
O=C1c2ccccc2CCc2ccccc21,inactive,–
Cc1nc(C2CCCCC2)c(-c2ccc(S(N)(=O)=O)c(F)c2)o1,inactive,–
CCOC(=O)CN1CCCC1=O,inactive,–
